# Among all 350,000 compounds or so, about 6,000 (1.7%) were called active. Roughly 5% stayed inconclusive and do not appear here. No stated cut-off is given here; in the data, active means CPE inhibition above about 20% (passing the limit was not always enough); inconclusive means no clear call, values can overlap the other calls; tested in BHK-21 cells. Only a selection was taken, and actives are over-represented in it overall.
# Test: protection of cells from dengue 2 killing – plate reader, single concentration, primary screen (AID 651640);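 further: 0% = median of neutral control wells and 100% = median of positive control wells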
# Conditions: DENV2-infected cells, cytopathic effect rescue, at 9.99 µM, hits give high values
row,Structure (SMILES),CPE inhibition
1,O=C(C1CCCCC1)N1CC(=O)N2[C@H](CO)[C@H](c3ccc(Br)cc3)[C@H]2C1,-9.75% (inactive)
2,Cc1ccc(F)cc1S(=O)(=O)N[C@@H]1CCN(Cc2ccc(-c3ccccc3)cc2)C1,-7.61% (inactive)
3,C[C@H]1CN([C@@H](C)CO)S(=O)(=O)c2ccc(C#Cc3ccncc3)cc2O[C@@H]1CN(C)C(=O)Nc1ccc2c(c1)OCO2,13.3% (inactive)
4,C[C@@H](NC(=O)C[C@@H]1C=C[C@@H](NC(=O)CN2CCOCC2)[C@H](CO)O1)c1ccccc1,-6.9% (inactive)
5,COCC(=O)N1CCCCN2[C@H](CO)[C@@H](c3ccc(-c4ccc(OC)cc4)cc3)[C@@H]2C1,-7.09% (inactive)
6,COc1ccccc1CC1(C)C(=O)Nc2ccc(OC(F)(F)F)cc21 (configuration not stated),0.818% (inactive)
7,CC(C)CC#Cc1ccc([C@H]2[C@@H](CO)N3C(=O)CN(C(=O)CN4CCOCC4)C[C@H]23)cc1,-8.34% (inactive)
8,CC(C)c1nc(CNC(=O)CC2C(=O)NCCN2Cc2cccc(F)c2F)cs1 (configuration not stated),-4.34% (inactive)
9,COC(=O)[C@@]1(CCS(=O)(=O)c2ccccc2)N=C(c2ccc(OCCCO)cc2)O[C@H]1c1ccccc1N=[N+]=[N-],-1.34% (inactive)
10,CCC(CO)Oc1cc(NC(=O)c2cccc(F)c2)c2ncn(C(C)C)c2c1 (configuration not stated),-10.5% (inactive)
11,O=C(NCc1ccccc1)[C@H]1CCCN1C(=O)[C@@H]1CCCN1C(=O)c1ccc(Cl)cc1Cl,40.8% (active)
12,CCNC(=O)Nc1ccc2c(c1)C(=O)N(C)[C@@H]1CC[C@@H](CC(=O)NCCOC)O[C@@H]1CO2,-6.67% (inactive)
13,C[C@H]1CN([C@@H](C)CO)C(=O)c2cccc(NC(=O)c3cnccn3)c2O[C@H]1CN(C)C(=O)Nc1ccccc1,28.3% (active)
14,C[C@H]1CN([C@@H](C)CO)C(=O)c2cccc(NC(=O)Nc3ccc(F)cc3)c2O[C@@H]1CN(C)C(=O)Nc1ccc2c(c1)OCO2,-3.44% (inactive)
15,N#Cc1cccc(-c2ccc(C3[C@H]4CNC[C@@H]3N4Cc3cncnc3)cc2)c1 (some centres not stated),-5.94% (inactive)
16,C=C1C(=O)[C@]23C[C@H]1CCC2[C@@]1(C)C(C[C@@H]3O)[C@](C)(C(=O)O)CC[C@@H]1O (some centres not stated),74.8% (active)
17,Cc1ccc(O)c(CCc2ccccc2)n1,1.33% (inactive)
18,CCN(CC(=O)NCC(=O)Nc1cccc(C)c1C)Cc1ccccc1,61.4% (active)
19,CNC[C@@H]1Oc2cc(C#CC3(O)CCCC3)ccc2S(=O)(=O)N([C@@H](C)CO)C[C@H]1C,12.4% (inactive)
20,COCCn1c(SCC(=O)Nc2ccc(F)cc2F)nc2c(c1=O)SCC2,-1.37% (inactive)
21,CC(C)NC(=O)N1[C@H](CO)[C@@H]2c3ccccc3N(C(=O)c3ccccc3F)C[C@@H]21,54.6% (active)
22,CCC(=O)N1C[C@@H](C)[C@@H](OC)CN(C)C(=O)c2ccc(NC(=O)C3CCCCC3)cc2OC[C@@H]1C,-0.243% (inactive)
23,COc1ccc(/C=C/C(=O)c2c(O)cc(OC)cc2OC)cc1,-8.14% (inactive)
24,C[C@@H]1CN([C@H](C)CO)C(=O)c2cc(C#Cc3cccnc3)cnc2O[C@@H]1CN(C)Cc1ccc(F)cc1,-0.76% (inactive)

row,Structure (SMILES),CPE inhibition
1,Cc1ccc(-n2nc3c(c2NC(=O)CCC2CCCCC2)CS(=O)C3)cc1 (configuration not stated),-3.75% (inactive)
2,COc1ccc(OC)c(Cc2nnc(CCC(=O)NC3CCCC3)o2)c1,-7.33% (inactive)
3,Cc1ccccc1S(=O)(=O)N1[C@@H](c2cccc(Cl)c2)C(C(=O)O)=CC[C@H]1c1ccc(Cl)cc1,6.18% (inactive)
4,N#C[C@H]1[C@@H](c2ccccc2-c2ccccc2F)[C@@H](CO)N1C(=O)C1CCC1,-1.39% (inactive)
5,Cc1noc(C)c1CCC(=O)N1CCCC(CO)(Cc2ccccc2)C1 (configuration not stated),7.18% (inactive)
6,C/C=C/c1ccc([C@@H]2[C@H](CO)N(CC3CCOCC3)C23CN(S(=O)(=O)CC)C3)cc1,73.3% (active)
7,C[C@H](CO)N1C[C@H](C)[C@@H](CN(C)CC2CC2)OCCCC[C@H](C)Oc2ccc(NC(=O)Cc3ccccc3)cc2C1=O,57.8% (active)
8,C[C@@H]1CN([C@@H](C)CO)C(=O)Cc2cc(NS(C)(=O)=O)ccc2O[C@H]1CN(C)C(=O)Nc1ccccc1,16.2% (inactive)
9,Cc1ccccc1S(=O)(=O)N1[C@@H](c2cccc(Cl)c2)C(C(=O)OC(C)(C)C)=CC[C@H]1c1ccc(Cl)cc1,-8.63% (inactive)
10,O=C(N[C@H](Cc1ccccc1)C(=O)N1CCCN(Cc2cccs2)CC1)[C@H]1O[C@@H](n2ccc(=O)[nH]c2=O)[C@H](O)[C@@H]1O,-10.6% (inactive)
11,COc1ccc([C@H]2N[C@]3(CCCN(Cc4ccco4)C3=O)[C@H]3C(=O)N(C)C(=O)[C@@H]23)cc1,91.3% (active)
12,Cc1ccc(-c2ccc(CN3C(C)C(=O)N(Cc4cn(CCC5OCCCO5)nn4)CCS3(=O)=O)cc2)cc1 (configuration not stated),86.5% (active)
13,Cc1noc(C)c1NC(=O)N(C)C[C@H]1OCCCC[C@@H](C)Oc2ccc(NC(=O)NC(C)C)cc2C(=O)N([C@@H](C)CO)C[C@H]1C,18% (inactive)
14,O=C(NC[C@@H]1[C@@H](c2ccccc2)[C@H](CO)N1C(=O)Cc1cccnc1)C1CC1,-4.58% (inactive)
15,Cc1ccccc1C(=O)O,0.715% (inactive)
16,COC(=O)CCCCCN1C(=O)NC(c2ccc(-c3ccccc3)cc2)C(C(=O)OCc2ccccc2)=C1C (configuration not stated),-1.13% (inactive)
17,O=S(=O)(Cc1ccccc1)N1CCCCN2[C@@H](CO)[C@@H](c3ccc(-c4ccc(F)cc4)cc3)[C@@H]2C1,-23% (inactive)
18,Cc1noc(C)c1NC(=O)N(C)C[C@@H]1OCCCC[C@H](C)Oc2ccc(NC(=O)c3ccccc3)cc2C(=O)N([C@@H](C)CO)C[C@@H]1C,16.5% (inactive)
19,C[C@@H]1CCCCO[C@H](CN(C)C(=O)Cc2ccccc2)[C@H](C)CN([C@@H](C)CO)C(=O)c2cc(NS(=O)(=O)c3ccc(F)cc3)ccc2O1,-10.6% (inactive)
20,O=C(c1ccc(F)cc1)N1CC(=O)N2[C@H](CO)[C@H](c3ccc(-c4ccccc4F)cc3)[C@@H]2C1,7.8% (inactive)
21,CC(C)NC(=O)Nc1ccc2c(c1)C(=O)N(C)[C@H]1CC[C@H](CC(=O)NCC3CCCCC3)O[C@@H]1CO2,-11% (inactive)
22,COc1cccc(S(=O)(=O)N[C@H]2C=C[C@@H](CC(=O)NCc3ccc(F)cc3)O[C@@H]2CO)c1,3.36% (inactive)
23,C[C@H](CO)N1C[C@H](C)[C@@H](CN(C)C(=O)c2ccncc2)Oc2ncc(-c3ccncc3)cc2C1=O,0.501% (inactive)
24,COc1ccc(CNC(=O)COC(=O)CCS(=O)(=O)c2ccc(C)cc2)cc1OC,-2.46% (inactive)

row,Structure (SMILES),CPE inhibition
1,CN1c2ccc(-c3ccc(F)cc3)cc2[C@@H]2[C@@H](CCN2S(=O)(=O)c2ccc(F)cc2)[C@@H]1CO,-22.1% (inactive)
2,O=S(=O)(NC[C@H]1[C@H](c2ccccc2)[C@H](CO)N1CC1CC1)c1ccccc1,16.5% (inactive)
3,CO[C@@H]1CN(C)C(=O)c2cc(NC(=O)NC3CCCCC3)ccc2OC[C@H](C)N(CC2CC2)C[C@H]1C,5.48% (inactive)
4,Nc1ccccc1-c1cn(CC(=O)Nc2ccon2)nn1,15.8% (inactive)
5,COC(=O)C[C@@H]1C=C[C@@H](NS(=O)(=O)c2cccc(OC)c2)[C@@H](CO)O1,1.84% (inactive)
6,COc1cccc(-c2cn(CC[C@H]3CC[C@H](NC(=O)CN(C)C)[C@H](CO)O3)nn2)c1,-8.73% (inactive)
7,Cc1ccc(S(=O)(=O)Nc2ccc3c(c2)C(=O)N([C@@H](C)CO)C[C@@H](C)[C@H](CN(C)Cc2ccc4c(c2)OCO4)OCCCC[C@@H](C)O3)cc1,-8.37% (inactive)
8,C[C@@H]1CCCCO[C@H](CN(C)S(=O)(=O)c2cccs2)[C@H](C)CN([C@H](C)CO)C(=O)c2cc(NC(=O)c3ccccc3)ccc2O1,56.2% (active)
9,COC(=O)C[C@@H]1C[C@H]2c3cc(NC(=O)CN(C)C)ccc3O[C@H]2[C@H](CO)O1,1.76% (inactive)
10,C[C@H]1CN([C@@H](C)CO)C(=O)c2cc(N(C)C)ccc2O[C@@H]1CN(C)Cc1ccccc1,1.9% (inactive)
11,O=C(C[C@@H]1CC[C@@H]2[C@H](COC[C@H](O)CN2Cc2ccc(F)cc2)O1)NCc1ccncn1,19.2% (inactive)
12,O=C(NCCc1c[nH]c2ccccc12)c1cccc(Br)c1,0.922% (inactive)
13,CC(C)(C)OC(=O)C[C@@H]1C/C=C\C[C@H](CC(=O)N[C@@H](CO)Cc2ccccc2)C(=O)N[C@H](Cc2ccccc2)COC1=O,21.2% (active)
14,COc1ccc(/C(C)=N/NC(=O)CCC(=O)Nc2ccc(Cl)cc2Cl)c(OC)c1,-1.9% (inactive)
15,CCOC(=O)[C@]12CCC=C1N(Cc1ccccc1)C(=O)[C@H](CC(=O)N1CCCC1)C2,29.8% (active)
16,CCCNC(=O)N1C[C@@H](O)COC[C@@H]2O[C@@H](CC(=O)O)CC[C@H]21,5.1% (inactive)
17,O=C(C[C@@H]1C[C@H]2c3cc(NS(=O)(=O)c4ccc(F)cc4)ccc3O[C@H]2[C@H](CO)O1)NC1CCCC1,-5.59% (inactive)
18,N#Cc1c(NC(=O)c2ccc(N3CCOCC3)c([N+](=O)[O-])c2)sc2c1CCCC2,46.3% (active)
19,COc1ccccc1CNC(=O)CCCN1C(=O)NC2(CCCC2)C1=O,54.7% (active)
20,O=C(NCc1cc(C(F)(F)F)cc(C(F)(F)F)c1)C1CC(c2cccc(F)c2)=NO1 (configuration not stated),23.7% (active)
21,CCCNC(=O)C[C@@H]1CC[C@H]2[C@H](COc3ccc(NC(=O)c4ccc(Cl)cc4)cc3C(=O)N2C)O1,-2.04% (inactive)
22,O=C(N[C@H]1CC[C@@H](CCNS(=O)(=O)Cc2ccccc2)O[C@H]1CO)c1ccccc1F,5.12% (inactive)
23,COc1cccc(C(=O)Nc2ccc3c(c2)C(=O)N(C)[C@H]2CC[C@H](CC(=O)N[C@@H](C)c4ccccc4)O[C@H]2CO3)c1,-3.06% (inactive)
24,CO[C@H]1CN(C)C(=O)c2cc(NS(=O)(=O)c3ccc(C)cc3)ccc2OC[C@H](C)NC[C@H]1C,-0.879% (inactive)
